Outcome and AC50 data for 5 molecules are collected here from PubChem BioAssay (EPA / NIEHS).

Where “and” joins values, the source holds several entries; their conditions need not be identical. Identical values can stand only once. Some structures have more than one record in an assay (separate samples or runs), and their calls can disagree. Calls of active or inactive are those of the source. How the source made its calls: active means hit-call score of the fitted dose curve at least 0.9, where 1 is the maximum; inactive means score below 0.9.

Read-out in assay [1]: Urokinase-type plasminogen activator receptor (uPAR), PLAUR (gene 5329)
Briefly: BSK_CASM3C_uPAR: BioMAP Diversity Plus: CASM3C Assay for Urokinase-type plasminogen activator receptor (uPAR) Biomarker Activity (AID 2283054).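 Further: cell-surface uPAR protein level quantified by ELISA.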 The note with it: primary human coronary artery smooth muscle cells; actives raise or lower the signal.

Read-out in assay [2]: Vascular cell adhesion molecule 1 (VCAM1), VCAM1 (gene 7412)
As to the kind of experiment: BSK_CASM3C_VCAM1: BioMAP Diversity Plus: CASM3C Assay for Vascular cell adhesion molecule 1 (VCAM1) Biomarker Activity (AID 2283055).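 Further: VCAM-1 protein level quantified by ELISA on the cells.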 The settings on record: primary human coronary artery smooth muscle cells; actives raise or lower the signal.

Read-out in assay [3]: Collagen III, COL3A1 (gene 1281)
Briefly: BSK_hDFCGF_CollagenIII: BioMAP Diversity Plus: hDFCGF Assay for Collagen III Biomarker Activity (AID 2283056). The note with it: primary human foreskin fibroblasts; actives raise or lower the signal. In outline: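 ELISA readout of Collagen III in human dermal (foreskin) fibroblasts, taken 24 h post-treatment. Gain or loss relative to DMSO vehicle fitted in both directions.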

Read-out in assay [4]: Epidermal growth factor receptor (EGFR), EGFR (gene 1956)
Briefly: BSK_hDFCGF_EGFR: BioMAP Diversity Plus: hDFCGF Assay for Epidermal growth factor receptor (EGFR) Biomarker Activity (AID 2283057). The settings on record: primary human foreskin fibroblasts; actives raise or lower the signal. In outline: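 ELISA readout of EGFR on human dermal fibroblasts (primary foreskin cells), 24 h post-dosing; bidirectional curve fit vs DMSO baseline, gain or loss of signal scored.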

Read-out in assay [5]: Interleukin-8 (IL8), CXCL8 (gene 3576)
Briefly: BSK_hDFCGF_IL8: BioMAP Diversity Plus: hDFCGF Assay for Interleukin-8 (IL8) Biomarker Activity (AID 2283058). The note with it: primary human foreskin fibroblasts; actives raise or lower the signal. In outline: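 IL-8 levels read by ELISA at 24 hours after dosing human skin fibroblast cultures. Parallel SRB staining assessed overt cytotoxicity, and gain or loss of signal was fitted against DMSO control.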

Assay [6] is described as follows: BSK_hDFCGF_Proliferation: Cell Proliferation Assessment in the BioMAP Diversity Plus: hDFCGF Assay (AID 2283059).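 Further: curves fitted for both rise and fall of signal versus DMSO baseline.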 The settings on record: primary human foreskin fibroblasts. The method, boiled down: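 This proliferation readout used SRB total-protein staining of human foreskin fibroblasts […], normalized to DMSO with bidirectional curve fitting.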

Read-out in assay [7]: Macrophage colony-stimulating factor (MCSF), CSF1 (gene 1435)
Briefly: BSK_hDFCGF_MCSF: BioMAP Diversity Plus: hDFCGF Assay for Macrophage colony-stimulating factor (MCSF) Biomarker Activity (AID 2283060). The settings on record: primary human foreskin fibroblasts; actives raise or lower the signal. In outline:
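M-CSF levels read by ELISA at 24 h post-dosing in human skin fibroblasts. Parallel cultures stained with SRB assessed cytotoxicity at the same time point; response fitted in both directions against the DMSO baseline.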

Read-out in assay [8]: TIMP metallopeptidase inhibitor 1 (TIMP1), TIMP1 (gene 7076)
As to the kind of experiment: BSK_hDFCGF_TIMP1: BioMAP Diversity Plus: hDFCGF Assay for TIMP metallopeptidase inhibitor 1 (TIMP1) Biomarker Activity (AID 2283062). The settings on record: primary human foreskin fibroblasts; actives raise or lower the signal. In outline: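 TIMP-1 measured by ELISA 24 h after chemical dosing of primary human skin fibroblasts, with gain or loss fitted relative to DMSO. Parallel SRB staining (560 nm) monitored overt cytotoxicity.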

Read-out in assay [9]: Monokine induced gamma interferon (MIG), CXCL9 (gene 4283)
Briefly: BSK_hDFCGF_MIG: BioMAP Diversity Plus: hDFCGF Assay for Monokine induced gamma interferon (MIG) Biomarker Activity (AID 2283063). The note with it: primary human foreskin fibroblasts; actives raise or lower the signal. The method, boiled down: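 Human primary foreskin fibroblasts in the hDFCGF system, exposed to test chemical for 24 h; MIG measured by ELISA. Bidirectional curve fitting against DMSO negative control as activity baseline.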

Read-out in assay [10]: Matrix Metallopeptidase 1 (MMP1), MMP1 (gene 4312)
As to the kind of experiment: BSK_hDFCGF_MMP1: BioMAP Diversity Plus: hDFCGF Assay for Matrix Metallopeptidase 1 (MMP1) Biomarker Activity (AID 2283064). The note with it: primary human foreskin fibroblasts; actives raise or lower the signal. In outline:
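Human foreskin fibroblasts exposed to chemical for 24 h; MMP1 detected by ELISA, with DMSO as baseline for bidirectional fitting.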

Read-out in assay [11]: Vascular cell adhesion molecule 1 (VCAM1), VCAM1 (gene 7412)
Briefly: BSK_hDFCGF_VCAM1: BioMAP Diversity Plus: hDFCGF Assay for Vascular cell adhesion molecule 1 (VCAM1) Biomarker Activity (AID 2283065).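 On AC50: VCAM-1 protein level quantified by ELISA after 24 h chemical exposure.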 The note with it: primary human foreskin fibroblasts; actives raise or lower the signal. The method, boiled down: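 ELISA readout of VCAM-1 on human dermal fibroblast primary cultures, 24 h after chemical exposure. Gain or loss of signal fitted in both directions against DMSO baseline.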

Read-out in assay [12]: Plasminogen activator inhibitor-1 (PAI1), SERPINE1 (gene 5054)
Briefly: BSK_hDFCGF_PAI1: BioMAP Diversity Plus: hDFCGF Assay for Plasminogen activator inhibitor-1 (PAI1) Biomarker Activity (AID 2283066). The note with it: primary human foreskin fibroblasts; actives raise or lower the signal. The method, boiled down: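 ELISA readout of PAI-1 from primary human skin fibroblast cultures, 24 h after compound addition. Gain or loss of signal was fitted bidirectionally against DMSO baseline.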

Read-out in assay [13]: Intercellular Adhesion Molecule 1 (ICAM1), ICAM1 (gene 3383)
As to the kind of experiment: BSK_KF3CT_ICAM1: BioMAP Diversity Plus: KF3CT Assay for Intercellular Adhesion Molecule 1 (ICAM1) Biomarker Activity (AID 2283067). The note with it: primary human keratinocytes with fibroblasts; actives raise or lower the signal. The method, boiled down:
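Cell-surface ICAM-1 was measured by ELISA 24 h after dosing primary human skin keratinocytes co-cultured with fibroblasts. Parallel SRB staining tracked overt cytotoxicity. Gain or loss of signal was fitted relative to DMSO.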

Read-out in assay [14]: Interferon-gamma inducible Protein 10 (IP10), CXCL10 (gene 3627)
As to the kind of experiment: BSK_KF3CT_IP10: BioMAP Diversity Plus: KF3CT Assay for Interferon-gamma inducible Protein 10 (IP10) Biomarker Activity (AID 2283068). The settings on record: primary human keratinocytes with fibroblasts; actives raise or lower the signal. The method, boiled down:
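Signal is secreted/surface IP-10 by ELISA in a human primary skin co-culture of keratinocytes and foreskin fibroblasts, taken 24 h post-dosing; DMSO served as negative control.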

A short description of assay [15]: BSK_KF3CT_SRB: Viability Assessment in the BioMAP Diversity Plus: KF3CT Assay (AID 2283069). The note with it: primary human keratinocytes with fibroblasts. In outline:
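Overt cytotoxicity is assessed as total protein by sulforhodamine B staining in parallel human skin co-cultures at 24 h after dosing. DMSO serves as negative control and baseline.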

Read-out in assay [16]: Interleukin-1 alpha (IL1a), IL1A (gene 3552)
Briefly: BSK_KF3CT_IL1a: BioMAP Diversity Plus: KF3CT Assay for Interleukin-1 alpha (IL1a) Biomarker Activity (AID 2283070). The note with it: primary human keratinocytes with fibroblasts; actives raise or lower the signal. In outline:
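Readout is IL-1a level by ELISA, compared bidirectionally with DMSO as baseline. Cells: human keratinocytes co-cultured with foreskin fibroblasts, harvested 24 h post-dose.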

Read-out in assay [17]: TIMP metallopeptidase inhibitor 2 (TIMP2), TIMP2 (gene 7077)
As to the kind of experiment: BSK_KF3CT_TIMP2: BioMAP Diversity Plus: KF3CT Assay for TIMP metallopeptidase inhibitor 2 (TIMP2) Biomarker Activity (AID 2283071). The settings on record: primary human keratinocytes with fibroblasts; actives raise or lower the signal. The method, boiled down: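 ELISA readout of TIMP-2 in keratinocyte plus foreskin fibroblast co-cultures (human skin primary cells), 24 h post-dose. Gain or loss of signal fitted relative to DMSO.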

Read-out in assay [18]: C-C motif chemokine 2 (Homo sapiens) (UniProt P13500)
As to the kind of experiment: BSK_KF3CT_MCP1: BioMAP Diversity Plus: KF3CT Assay for Monocyte Chemoattractant Protein 1 (MCP1/CCL2) Biomarker Activity (AID 2283073). The settings on record: primary human keratinocytes with fibroblasts; actives raise or lower the signal. In outline:
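ELISA read-out of MCP-1, 24 h post-dose, in primary human skin keratinocytes co-cultured with fibroblasts. Parallel SRB staining monitors cytotoxicity; changes fitted both directions relative to DMSO.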

Read-out in assay [19]: Transforming growth factor beta 1 (TGFb1), TGFB1 (gene 7040)
As to the kind of experiment: BSK_KF3CT_TGFb1: BioMAP Diversity Plus: KF3CT Assay for Transforming growth factor beta 1 (TGFb1) Biomarker Activity (AID 2283072). The settings on record: primary human keratinocytes with fibroblasts; actives raise or lower the signal. The method, boiled down:
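Read-out: ELISA for TGF-b1 in keratinocyte/foreskin fibroblast human skin co-culture, 24 h after dosing; bidirectional curve fit vs DMSO baseline; gain or loss of signal scored.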

Assay [20] in a line: BSK_hDFCGF_SRB: Viability Assessment in the BioMAP Diversity Plus: hDFCGF Assay (AID 2283061).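 Further: cells exposed to compound for 24 h before the read.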 The note with it: primary human foreskin fibroblasts. The method, boiled down: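 Viability was read as total protein: after 10% TCA fixation, wells were stained with 0.1% sulforhodamine B and read at 560 nm. Primary human foreskin fibroblasts were dosed for 24 h, with bidirectional fitting versus DMSO.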

Take `CC(=O)OC(c1ccccc1)C(Cl)(Cl)Cl` (configuration not stated): the result in [1], in [2], in [3], in assay [4], in [5] and in assay [7] was inactive. Moreover, the outcome in [8], in [9], in assay [10], in assay [11], in [12] and in [13] was inactive. In addition, the result in assay [14], in [15], in assay [16], in [17] and in assay [18] was inactive. Also, the half-maximal activity concentration (AC50) was 31 µM (active) and 25.6 µM (active) in [6]; 36.7 µM (active) in [9].
Turning to `COP(=S)(OC)Oc1cc(Cl)c(Cl)cc1Cl`, the outcome in assay [1], in [4], in assay [5], in assay [6], in assay [8] and in assay [9] was inactive. Also, the result in [10], in assay [12], in assay [13], in assay [14], in assay [15] and in assay [16] was inactive. Moreover, the result in assay [18] was inactive. For the same molecule, the half-maximal activity concentration (AC50) in [2] was 16.5 µM (active); in [3] it was 20 µM (active); in assay [11], 25.4 µM (active); in assay [17] it was 32.2 µM (active); in assay [19], 36.3 µM (active).
Take `CC12CC1(C)C(=O)N(c1cc(Cl)cc(Cl)c1)C2=O` (configuration not stated): the outcome in assay [1], in [2], in assay [3], in assay [4], in assay [6] and in assay [7] was inactive. For the same molecule, the result in assay [8], in assay [9], in assay [10], in assay [11], in assay [12] and in [13] was inactive. Further, the outcome in assay [14], in assay [15], in assay [16], in assay [17], in assay [19] and in assay [18] was inactive.
As for `COc1cc(-c2ccc(N)c(OC)c2)ccc1N`, the outcome in assay [1], in [2], in assay [3], in [4], in assay [5] and in [7] was inactive. Also, the result in assay [20], in assay [8], in [9], in [10], in assay [11] and in assay [12] was inactive. Further, the outcome in assay [13], in assay [14], in [15], in assay [16], in assay [17] and in assay [19] was inactive. Also, in assay [18], the outcome was inactive. Also, the AC50 in assay [6] is 13.2 µM (active) and 4.28 µM (active); in assay [7], 9.49 µM (active); in assay [10] it was 20 µM (active); in assay [11], 19.2 µM (active).
For `O=C(O)CCC(F)(C(F)(F)F)C(F)(F)F`, the result in assay [1], in [2], in assay [4], in assay [6], in assay [7] and in [8] was inactive. Besides, the result in assay [9], in [10], in assay [11], in assay [12], in [13] and in [14] was inactive. The result in assay [15], in [16], in [17] and in [18] was inactive. Also, the concentration at half-maximal activity (AC50) was 0.25 µM (active) in assay [2], 5.95 µM (active) in assay [7] and 7.04 µM (active) in assay [11].
